From PubChem BioAssay (NCI)
Compounds without any hit were thinned out: in the full panel of roughly 83,000, 20% have a hit.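 Compound tested at a single concentration for 48 hours in 96-well plates; a percent growth value below 10 was scored as active.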 Unmarked numbers belong to inactive results. Active and inactive are the calls of the source.

Experiments:
Assay in all cases: NCI-60 one-dose screen, 48 h (100 = growth as untreated, 0 = no growth, -100 = all killed)
Conditions in all cases: 10 µM unless noted
DU-145 prostate = tested on: DU-145 prostate
K-562 leukemia = tested on: K-562 leukemia
MALME-3M melanoma = tested on: MALME-3M melanoma
MDA-MB-231 breast = tested on: MDA-MB-231 breast
SF-268 CNS = tested on: SF-268 CNS
SF-295 CNS = tested on: SF-295 CNS
SF-539 CNS = tested on: SF-539 CNS
M14 melanoma = tested on: M14 melanoma

SMILES	growth (DU-145 prostate)	growth (K-562 leukemia)	growth (MALME-3M melanoma)	growth (MDA-MB-231 breast)	growth (SF-268 CNS)	growth (SF-295 CNS)	growth (SF-539 CNS)	growth (M14 melanoma)
C=CC[n+]1c(/C=C/C=C2\N(C)c3ccccc3C2(C)C)sc2ccc(OC)cc21	25.6%	10.3%	5.31% (active)	26.1%	32.7%	-17.7% (active)	25.7%	23%
CCOC(=O)C1=C(C)N=C2Sc3cc(OC(F)(F)F)ccc3N2[C@H]1c1ccccn1	46.5%	21.9%	59.1%	53.9%	47.8%	22.2%	41%	27.3%
CC(C)C1CCC(C)C(C2(C#N)C(N)=NC(N)=C2C#N)C1=O (stereo not drawn)	102%	98.7%	92.3%	95.8%	97.3%	103%	97.7%	96.1%
C=C1C(=O)O[C@H]2[C@H]1CC/C(Cn1cc(-c3cc(C)c(C)cc3C)nn1)=C\CC[C@@]1(C)O[C@@H]21	-100% (active)	-10.7% (active)	-79.8% (active)	-73.7% (active)	-54.5% (active)	59.8%	-82.9% (active)	-57.3% (active)
c1cc[n+](Cc2c3ccccc3cc3c2ccc2ccccc23)cc1	57.2%	16.4%	-23.5% (active)	72.1%	7.4% (active)	4.38% (active)	13.6%	62.3%
N#CC1(C#N)C(c2cccs2)NC(c2cccs2)C1(C#N)C#N (stereo not drawn)	102%	95.8%	99.2%	104%	98.1%	95.6%	97.6%	102%
COc1ccc(C2OC(c3cc(-c4cc5ccccc5o4)nn3-c3ccccc3)=NN2C(C)=O)cc1 (stereo not drawn)	101%	93.1%	107%	95.9%	97.7%	100%	98.6%	99%
CCCCN1CCCC[C@@H]1C(=O)N[C@H](C(=O)N(C)[C@H](CCc1nc(C(=O)N[C@@H](Cc2ccccc2)C[C@H](C)C(=O)OC)cs1)C(C)C)C(C)C	92.9%	22.9%	45.1%	71.5%	84.3%	49.4%	82.8%	49.9%
CSc1nc2ncnc(SC)c2[nH]1	110%	100%	110%	107%	102%	102%	103%	97.9%
CC(C)n1c(NCCc2ccc(O)c(O)c2)nc2c1c(=O)n(C)c(=O)n2C	102%	97.1%	97.9%	92.2%	94.2%	106%	104%	98.8%
COc1ccc(C2CC(=O)c3c(O)c(OC)c(OC)c(OC)c3O2)cc1O (stereo not drawn)	18.2%	11.6%	57.5%	17.1%	44.6%	6.54% (active)	-13% (active)	7.68% (active)
NC(=O)c1n[nH]n2c1nc(=O)c1c3c(sc12)CCCC3	110%	89.5%	109%	101%	105%	102%	102%	98%
CCCCCCCC(=O)SCC/C=C/[C@@H]1CC(=O)NCc2nc(co2)C2=N[C@@](C)(CS2)C(=O)N[C@@H](C(C)C)C(=O)O1	7.24% (active)	6.6% (active)	5.59% (active)	-1.69% (active)	1.9% (active)	-62.5% (active)	9.22% (active)	-3.25% (active)
COc1cc2c(cc1OCCCCCN1CCN(c3ncnc4ccccc34)CC1)N=CC1CCCN1C2=O (stereo not drawn)	-20.8% (active)	5.44% (active)	-59% (active)	-26.6% (active)	-0.231% (active)	-39.7% (active)	-77.3% (active)	-66.9% (active)
NC1=Nc2ccccc2N(O)N1	113%	96.7%	97%	102%	98.1%	102%	96.3%	103%
CC[n+]1c(/C=C/C=C2\N(C)c3ccccc3C2(C)C)sc2ccccc21	20.3%	2.44% (active)	13.6%	8.67% (active)	25.6%	-6.72% (active)	19.9%	12.6%
